The full list was thinned out, with hits kept by preference.
RBX1-CUL1 inh = inhibitors of human ROC1-CUL1 ubiquitin ligase activity. E3 ubiquitin-protein ligase RBX1 (Homo sapiens) + Cullin-1 (Homo sapiens), P62877+Q13616. in vitro K48 di-Ub FRET, acceptor:donor ratio, 45 min. inhibition, % at 10 µM. 0.6% of 140,000 active. AID 1347404, 2020; in the data active = inhibition above about 25%
Target sequence (P62877 whole entry, looked up): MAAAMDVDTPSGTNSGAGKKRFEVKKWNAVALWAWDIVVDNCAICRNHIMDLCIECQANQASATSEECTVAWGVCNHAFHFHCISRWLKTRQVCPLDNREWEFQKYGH
Target sequence (Q13616 whole entry, looked up): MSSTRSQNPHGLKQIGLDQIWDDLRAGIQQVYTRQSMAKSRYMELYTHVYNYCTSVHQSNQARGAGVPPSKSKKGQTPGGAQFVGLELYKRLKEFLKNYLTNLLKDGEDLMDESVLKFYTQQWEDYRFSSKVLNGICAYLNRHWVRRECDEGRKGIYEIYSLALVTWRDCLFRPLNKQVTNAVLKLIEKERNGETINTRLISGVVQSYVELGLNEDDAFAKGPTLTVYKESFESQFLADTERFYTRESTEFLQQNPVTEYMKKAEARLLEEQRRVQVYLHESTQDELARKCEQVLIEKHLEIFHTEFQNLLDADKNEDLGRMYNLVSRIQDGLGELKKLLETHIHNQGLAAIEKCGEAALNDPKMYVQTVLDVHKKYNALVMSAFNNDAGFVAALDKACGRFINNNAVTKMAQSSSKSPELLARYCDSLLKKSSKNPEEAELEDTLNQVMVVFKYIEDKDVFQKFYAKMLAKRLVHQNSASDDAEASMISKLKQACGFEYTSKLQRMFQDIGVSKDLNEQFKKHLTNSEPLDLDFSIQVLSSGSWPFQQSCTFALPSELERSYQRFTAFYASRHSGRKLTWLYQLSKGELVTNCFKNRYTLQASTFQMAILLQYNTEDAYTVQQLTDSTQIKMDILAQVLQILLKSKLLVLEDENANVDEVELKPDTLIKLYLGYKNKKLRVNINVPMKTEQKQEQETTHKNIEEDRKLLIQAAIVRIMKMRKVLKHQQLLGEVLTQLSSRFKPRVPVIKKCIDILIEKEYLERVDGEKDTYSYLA
* = called active by the depositor.

Results for Cc1ccc2c(c1)C1(C)C(C#N)CC(=O)CC1O2 (stereo unspecified) ?
RBX1-CUL1 inh: 9.6

What do the screens show for `CN1C2CCC1/C(=C/c1cc(Br)cs1)C(=O)/C2=C\c1cc(Br)cs1`?
RBX1-CUL1 inh: -8.9

How did CCOc1ccc(OCC)c(N2C(=O)NC(=O)/C(=C\c3cccs3)C2=O)c1 do in these assays?
RBX1-CUL1 inh: -6.6

What do the screens show for `Cc1nc2nc[nH]n2c(=O)c1Cc1cccc(Cl)c1`?
RBX1-CUL1 inh: -13.8

How did Nc1cccc(-c2n[nH]c(=S)o2)c1 do in these assays?
RBX1-CUL1 inh: 0.6

How did Cc1cccc(NC(=O)COc2ccc(Br)cc2C=C2C(=O)NC(=S)NC2=O)c1 do in these assays?
RBX1-CUL1 inh: -0.4

How did COc1ccc(C(=O)Nc2ccccc2SCC2=Nc3c(C)cccc3C(=O)C2)cc1 do in these assays?
RBX1-CUL1 inh: -6.3

How did CCCc1cc(CN(C)C(=O)Cn2nnnc2CN2CCC(C)CC2)[nH]n1 do in these assays?
RBX1-CUL1 inh: -4.2

What do the screens show for `Cc1noc(C)c1NC(=O)Cn1ncc(N2CCCN(C)CC2)cc1=O`?
RBX1-CUL1 inh: -9.1

What do the screens show for `CC(=O)Oc1cc(C(=O)Nc2ccc(Oc3ccccc3)cc2)cc(OC(C)=O)c1OC(C)=O`?
RBX1-CUL1 inh: 38.5*

How did Cc1cc(C)c(C2C(=O)c3cccnc3N(C)C2=O)c(C)c1 (stereo unspecified) do in these assays?
RBX1-CUL1 inh: 8.2

Results for N#CC1=c2s/c(=C/c3cccc(C(F)(F)F)c3)c(=O)n2C(=N)C(C#N)C1c1cccc(C(F)(F)F)c1 (stereo unspecified) ?
RBX1-CUL1 inh: -1.9

Results for COc1cc(/C=C2\SC(=S)N(Cc3ccccc3)C2=O)ccc1OCC(=O)O ?
RBX1-CUL1 inh: 2.6

Results for CCCN1CCC(NC(=O)C(C)Oc2ccc(C)c(C)c2)CC1 (stereo unspecified) ?
RBX1-CUL1 inh: 2.9

Results for O=C(Cn1nnc2ccccc21)NNC(=S)NCc1ccccc1 ?
RBX1-CUL1 inh: -6.1

Results for CCOC(=O)C1=C(C)N=c2s/c(=C\c3ccc(Cl)cc3)c(=O)n2C1c1ccc(C(C)C)cc1 (stereo unspecified) ?
RBX1-CUL1 inh: 5.1

What do the screens show for `CCc1ccc(N2C(=O)/C(=C/c3cccn3-c3ccccc3)C(=O)NC2=S)cc1`?
RBX1-CUL1 inh: 7.8

What do the screens show for `O=C1C=CC(=O)c2c1c(-c1ccccc1)nn2-c1ccccc1`?
RBX1-CUL1 inh: 92.0*

How did CCN(CC)C(=O)C1CCN(C(=O)CC2(c3cccc(C(F)(F)F)c3)CC(=O)N(CC)C2=O)CC1 (stereo unspecified) do in these assays?
RBX1-CUL1 inh: 2.4

What do the screens show for `CN1CC=C2C(C#N)C(=N)C(C#N)(C#N)[C@@H](c3ccc(F)cc3)[C@@H]2C1` (stereo partly specified)?
RBX1-CUL1 inh: -13.7

What do the screens show for `COc1ccc(C(=O)Nc2nc3c(s2)Cc2cc(OC)ccc2-3)cc1`?
RBX1-CUL1 inh: 39.6*

What do the screens show for `Cc1ccc(C(=O)O)c2c1N[C@@H](c1ccccc1F)[C@H]1CC=C[C@@H]21`?
RBX1-CUL1 inh: 33.0*

What do the screens show for `Cc1ccc(/C=C/C(=O)Nc2cccnc2)o1`?
RBX1-CUL1 inh: 44.7*

Results for CCn1cc(C(=O)N2CCCC(C(=O)c3ccc4ccccc4c3)C2)cn1 (stereo unspecified) ?
RBX1-CUL1 inh: 67.5*

Results for CC1=Nc2ncnn2C(c2cccc(Br)c2)C1C(=O)Nc1ccccc1C (stereo unspecified) ?
RBX1-CUL1 inh: 0.4

How did Cc1cc(/C=C2\C(=O)NC(=S)N(c3ccc(Cl)cc3)C2=O)c(C)n1-c1ccc(Cl)cc1 do in these assays?
RBX1-CUL1 inh: -3.5

What do the screens show for `CC(=O)Nc1ccc(Oc2cc(NC(=O)c3ccccc3)cc([N+](=O)[O-])c2)cc1`?
RBX1-CUL1 inh: 6.7

What do the screens show for `O=C(O)c1cc(-c2cccc(F)c2F)nc2ccc3ccccc3c12`?
RBX1-CUL1 inh: 2.8

What do the screens show for `COc1cc(/C=C2\C(=O)NN(c3ccccc3)C2=O)cc(Cl)c1OCc1ccc(C)cc1`?
RBX1-CUL1 inh: 39.4*

What do the screens show for `COc1c(I)cc(I)cc1/C=C1\C(=O)NN(c2ccc(Cl)c(Cl)c2)C1=O`?
RBX1-CUL1 inh: 89.2*

Results for CCOc1ccc(-n2c(SCC(=O)Nc3cccc(Cl)c3Cl)nnc2-c2ccncc2)cc1 ?
RBX1-CUL1 inh: -2.3

What do the screens show for `C=CCN1C(=O)NC(=O)/C(=C/c2cc(I)cc(I)c2OC)C1=O`?
RBX1-CUL1 inh: -6.8

How did Cc1cc(Cl)ccc1OCC(=O)Nc1ccc(C(=O)OC2CCCCC2)cc1 do in these assays?
RBX1-CUL1 inh: 1.5

How did COCCCN=CC1C(=O)N(c2ccc(Br)c(C)c2)N=C1C (stereo unspecified) do in these assays?
RBX1-CUL1 inh: 5.1

How did N#CC1C(=N)Oc2n[nH]c(-c3ccc(Cl)cc3)c2C1c1ccc(OC(F)(F)F)cc1 (stereo unspecified) do in these assays?
RBX1-CUL1 inh: -1.5

What do the screens show for `Cc1ccc(C(C)C)c(Oc2ccc(N3C(=O)C4C5C=CC(C6CC56)C4C3=O)cc2)c1` (stereo unspecified)?
RBX1-CUL1 inh: -4.3

Results for COc1ccc(OC)c(C2NC(=O)N=C(C)C2C(=O)Nc2ccc(F)cc2)c1 (stereo unspecified) ?
RBX1-CUL1 inh: 4.4

Results for COc1ccc(C(C2C(=O)C=C(C)OC2=O)C2C(=O)C=C(C)OC2=O)cc1 (stereo unspecified) ?
RBX1-CUL1 inh: 0.2

What do the screens show for `Cc1ccc2c(c1)C(=O)C(C(c1ccc(N(C)C)cc1)C1C(=O)Oc3ccc(C)cc3C1=O)C(=O)O2` (stereo unspecified)?
RBX1-CUL1 inh: -6.5

What do the screens show for `O=C(NNc1ccc([N+](=O)[O-])cc1[N+](=O)[O-])c1cccc2ccccc12`?
RBX1-CUL1 inh: -9.4

What do the screens show for `COc1cc(CC2=NC(=O)N(Cc3ccc(C)cc3)C2=O)ccc1OCc1cccc(C(=O)O)c1`?
RBX1-CUL1 inh: 17.5

Results for CC1=NN(c2cccc(S(=O)(=O)O)c2)C(=O)C1 ?
RBX1-CUL1 inh: 6.8

Results for O=C(O)c1ccc2c(c1)C1C=CCC1C(C1CC=CCC1)N2 (stereo unspecified) ?
RBX1-CUL1 inh: 100.5*

How did CC(=O)c1ccccc1-c1ccccc1C(C)=O do in these assays?
RBX1-CUL1 inh: 13.3

Results for Cc1ccc(NC(=O)/C=C/c2ccc(C)o2)c(C)c1 ?
RBX1-CUL1 inh: 0.1

What do the screens show for `Cc1cc(/C=C2\C(=O)NC(=S)N(c3ccccc3F)C2=O)c(C)n1-c1ccc(C(=O)O)c(Cl)c1`?
RBX1-CUL1 inh: 85.5*

Results for Cc1c(-c2ccc(O)c(O)c2)oc2ccccc2c1=O ?
RBX1-CUL1 inh: 92.8*

How did CC(C)(C)C1(C)OC(=O)C(=Cc2ccc3c(c2)OCO3)C(=O)O1 (stereo unspecified) do in these assays?
RBX1-CUL1 inh: 3.5

Results for O=C1/C(=C\c2ccccc2)CCC/C1=C\c1ccccc1 ?
RBX1-CUL1 inh: -1.0

How did COc1cc(/C=C2/C(=O)NN(c3ccccc3)C2=O)ccc1OCC(=O)Nc1cccc(C)c1 do in these assays?
RBX1-CUL1 inh: -1.8

Results for CCOC(=O)c1c(C)sc(-c2c(-c3ccc(OC)c(F)c3)[nH]c3c2c(=O)[nH]c(=O)n3C)c1O ?
RBX1-CUL1 inh: 32.0*

How did CCC(=O)N1c2ccccc2C(C)(c2ccccc2)CC1(C)C (stereo unspecified) do in these assays?
RBX1-CUL1 inh: 2.6

What do the screens show for `CC1=NC(=O)CC(c2ccc(Cl)cc2)C1C(=O)OCC1CCCCC1` (stereo unspecified)?
RBX1-CUL1 inh: 4.3

Results for CC(C)CCNCc1ccc(-c2cccc(C(=O)O)c2)o1 ?
RBX1-CUL1 inh: 2.6

Results for COc1cc(NC(=O)CSc2nc(-c3ccc(C)cc3)nc3c2Cc2ccccc2O3)cc(OC)c1 ?
RBX1-CUL1 inh: 5.0

How did CN(Cc1ccsc1)c1ccc(C(=O)N2CCCC(Cn3ccnc3)C2)cn1 (stereo unspecified) do in these assays?
RBX1-CUL1 inh: 4.6

Results for CCCCCCc1ccc(-c2nc(Cc3ccccc3)no2)cc1 ?
RBX1-CUL1 inh: 4.1

Screens: PubChem BioAssay, Pan Lab, Icahn School of Medicine at Mount Sinai
